In the library only some 3.6% were active in any assay of this set; here they are far more common.
CRFBP-R2 block = CRF-BP/CRF-R2 complex antagonism; AID 588475; HEK293 CRF-R2/CRF-BP, CRF-induced calcium fluorescence; actives 0.59% (n = 350,000); inhibition, % at 11.8 µM;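 active = inhibition of the ligand-induced calcium signal above about 50% at the single tested concentration, limit read from the data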
NadD block = inhibitors of Staphylococcus aureus NadD; purified NadD enzyme, colorimetric absorbance read-out; inhibition, % at 20 µM; actives 0.78% (n = 360,000); AID 602399; in the data active = inhibition above about 26%
Myeloid diff 2 = compounds promoting myeloid differentiation; AID 624256; calls only at 10 µM; ER-HoxA9 myeloid progenitors, lysozyme-GFP differentiation, flow cytometry; actives 1% (n = 360,000);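 active = normalized GFP-positive differentiation at or above the plate's own cutoff, the solvent-only control mean plus 3 SD; inconclusive = no clear call, values can overlap the other calls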;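 note: cells exposed to compound for four days before flow analysis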
CendR NRP1 mod = NRP-1/CendR interaction modulation | actives 0.85% (n = 360,000) | inhibition, % at 25 µM | O14786 | FAM-RPARPAR peptide binding to NRP-1, fluorescence polarization;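 active = inhibition or corrected inhibition above about 18%, plus a signal ratio from 0.5 to 1.5, limit read from the data, passing the limit was not always enough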
FAS TE block = inhibitors of human fatty acid synthase thioesterase domain; P49327; recombinant FAS-TE, OMFH fluorogenic substrate, fluorescence endpoint; inhibition, % at 15 µM; actives 0.67% (n = 360,000); AID 602261;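 active = compounds whose normalised, plate-corrected inhibition of enzyme fluorescence in the single-dose primary screen is 50% or more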;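 note: 0% = DMSO with enzyme and 100% = substrate without enzyme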
Myeloid diff CP1 = myeloid differentiation induction; shares compounds with Myeloid diff 2; ER-HoxA9 myeloid progenitors, GFP/Mac1 double-positive flow; calls only; actives 2% (n = 2,300); AID 651706;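 active = share of green or green-and-red cells above 9 and 9% in run 1 or 4 and 3% in run 2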
GFP autofluor = counter-screen for myeloid differentiation promoters: compound fluorescence. actives 7.4% (n = 2,300). AID 651707. shares compounds with Myeloid diff 2. ER-HoxA9 myeloid progenitors, no estrogen, GFP autofluorescence flow cytometry; vehicle wells 0%, positive control 100%. fluorescence response, % (no concentration beside the values);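 active = over 5% cells positive for green fluorescent reporter, or over 2% positive for both it and APC stain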;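 note: range taken on the double positive population between DMSO and positive control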
* = called active by the depositor; i = inactive; ? = inconclusive; nt = not tested or not shown; + = active, no number.

SMILES | CRFBP-R2 block | NadD block | Myeloid diff 2 | CendR NRP1 mod | FAS TE block | Myeloid diff CP1 | GFP autofluor
COc1ccccc1NC1=C(C)C(=O)CC1 | 6 | 2 | i | 10 | -7 | nt | nt
C/C(Cc1ccccc1)=N\NC(=O)CNC(=O)c1ccc(Br)cc1 | 7 | -1 | + | 5 | -5 | i | 1
COc1ccc(C(=O)CC(C#N)c2ccc3c(c2)OCO3)cc1OC (stereo not given) | 41 | -3 | i | 0 | 8 | nt | nt
CC(=O)Nc1ccc(S(=O)(=O)NCc2nc(-c3ccccc3C)no2)cc1 | -2 | -6 | i | -11 | -5 | nt | nt
COc1ccc(C(C)(C)C)cc1NC(=O)C1CC(=O)N(C2CCCC2)C1 (stereo not given) | -7 | -4 | i | 12 | 8 | nt | nt
O=C(c1ccccc1)N1CCN(C(=O)c2ccc3c(c2)OCCO3)CC1 | 14 | -1 | i | 5 | -4 | nt | nt
COc1ccc(C(=O)C[n+]2ccc(N(C)C)cc2)cc1 | 8 | -1 | i | 0 | -5 | i | 0
CCOC(=O)/C(=N\Nc1ccc(C(C)=O)cc1)c1csc(Nc2ccccc2)n1 | -97 | 10 | + | -118 | -11 | i | 1
O=C(COc1ccc(Cl)cc1)Nc1ccccc1Cl | -8 | -5 | i | 2 | 11 | nt | nt
CCc1ccccc1NS(=O)(=O)Cc1ccccc1 | -5 | 3 | i | 19 | -4 | nt | nt
CC(C)(C)C(=O)Nc1cc(NC(=O)C(C)(C)C)cc(C(=O)NNC(=O)c2ccncc2)c1 | -4 | 1 | + | 10 | -3 | i | 0
OC(CNc1ccccc1)COc1ccc(OCC(O)CNc2ccccc2)cc1 (stereo not given) | -5 | 10 | + | 11 | 5 | i | 1
O=C(NC1CCCCC1)C(c1ccccc1)n1c(=O)c(-c2ccco2)nc2ccccc21 (stereo not given) | nt | nt | i | -33 | nt | nt | nt
c1ccc(-c2csc3ncnc(NCc4ccccn4)c23)cc1 | -5 | -2 | i | 7 | 0 | nt | nt
COc1cc(-c2nnc(NC(=O)CS(=O)(=O)c3ccc(C)cc3)o2)cc(OC)c1OC | 6 | 11 | i | -6 | -3 | nt | nt
CC(C)n1cc(CN2CCC(C(=O)Nc3cccc(-c4cccc(Cl)c4)c3)CC2)cn1 | -18 | -6 | + | 20 | -3 | i | 0
Cc1cc(C)cc(NC(=O)C2CCCC2)c1 | -2 | -6 | + | -15 | -2 | i | 0
CC(C)C[C@@H]1COc2cccc(N3CCC[C@H]3CO)c2S(=O)(=O)N1 | nt | 0 | i | 4 | -7 | nt | nt
COc1ccc(CN2C(=O)CC(C(=O)NCCc3ccc(S(N)(=O)=O)cc3)SC2=Nc2ccccc2)cc1 (stereo not given) | -15 | -2 | i | 10 | 9 | nt | nt
COC(=O)/C(=N\OCc1ccc(C#N)cc1)c1c(C)nn(C)c1C | -3 | 10 | i | 0 | -1 | nt | nt
CC(=O)Nc1ccc(C23CC4CC(CC(C4)C2)C3)cc1 | -22 | -1 | ? | -4 | 24 | nt | nt
O=C(Oc1ccnc2cc(Cl)ccc12)N1CCOCC1 | 2 | 4 | i | 13 | -9 | i | 0
COc1ccccc1C(CCNCc1ccc(N(C)C)cc1)c1ccc(OC(C)C)cc1 (stereo not given) | -20 | 6 | i | -4 | -40 | i | 0
C[C@@H]1CN([C@@H](C)CO)C(=O)c2cc(NC(=O)c3ccccc3)ccc2O[C@@H](C)CCCCO[C@@H]1CN(C)S(=O)(=O)c1ccc(F)cc1 | -3 | 11 | i | -11 | 20 | nt | nt
CC(Oc1ccc2ccccc2c1)C(=O)N/N=C/c1cccnc1 (stereo not given) | 2 | -3 | i | 11 | -5 | nt | nt
SMILES | CRFBP-R2 block | NadD block | Myeloid diff 2 | CendR NRP1 mod | FAS TE block | Myeloid diff CP1 | GFP autofluor
CNc1cccc(-c2cccc(C(=O)N3CCOCC3)c2)n1 | nt | -2 | i | 6 | -6 | nt | nt
CC(C)Cc1cc(C(=O)Nc2cccnc2)no1 | 5 | -3 | i | 5 | -6 | nt | nt
CCOc1ccccc1C(C(=O)NCCOC)N(CCOC)C(=O)Cn1nnc2ccccc21 (stereo not given) | -5 | -1 | i | 5 | -3 | i | 0
Cc1cc(C)nc(Nc2ncc(O)n2-c2ccc(C)c(C)c2)n1 | 11 | 7 | i | 1 | -5 | nt | nt
O=C(O)[C@@H]1Cc2ccccc2N1 | -8 | -3 | + | -29 | -52 | i | 5.4*
Cn1c(N)c(C(=O)COC(=O)c2ccccc2C(=O)c2ccc(Cl)cc2)c(=O)n(C)c1=O | -16 | -5 | i | 8 | -14 | i | 1
COc1cccc(CC2(CO)CCN(C(=O)NC3CCCCC3)CC2)c1 | -12 | -5 | i | -5 | 2 | nt | nt
O=C(c1[nH]c(C(F)(F)F)nc1-c1ccccc1)N1CCN(c2ccc(C(F)(F)F)cn2)CC1 | nt | 8 | i | 0 | -6 | nt | nt
COCCn1nnnc1C(C(C)C)N1CCCC(C)C1 (stereo not given) | 4 | 2 | i | 17 | -1 | nt | nt
Cc1c(N2C(=O)CSC2c2ccccc2)c(=O)n(-c2ccccc2)n1C (stereo not given) | 6 | 1 | i | 2 | -3 | nt | nt
Oc1ccccc1N=Cc1ccc[nH]1 | 19 | -3 | + | -10 | -14 | i | 0
CC(C)[C@H](NC(=O)[C@H](Cc1ccccc1)n1c(=O)[nH]c2ccccc2c1=O)C(=O)N1CCC[C@@H]1C(=O)O | 1 | -2 | i | -10 | -8 | nt | nt
CC1=C(C(=O)OCCOC(C)C)C(c2cccc3ccccc23)NC(=O)N1 (stereo not given) | -17 | -2 | i | -8 | -2 | nt | nt
O=C(NCC1CCCN1S(=O)(=O)c1cccs1)c1ccc(Cl)cc1 (stereo not given) | -13 | -2 | i | -5 | 0 | nt | nt
O=C(COC(=O)c1cc([N+](=O)[O-])ccc1N1CCOCC1)NC1CCS(=O)(=O)C1 (stereo not given) | 4 | 1 | i | 4 | 16 | nt | nt
CC1(C)CC(=O)C/C(=N/NC(=O)c2ccc(-c3ccccc3)cc2)C1 | -16 | 5 | + | -29 | -4 | i | 5.2*
CSc1nc(O)c(/C=C2\C=Nc3ccccc32)[nH]1 | -24 | 4 | i | -17 | -5 | nt | nt
CCOC(=O)c1ccc(NC(=O)C(CC)(CC)C(=O)OCC)cc1 | -5 | -7 | i | 18 | 6 | i | 0
COc1ccc([C@H]2CN(c3ccccc3)C(=O)[C@@H]2CC(=O)Nc2ccccc2)cc1 | -15 | 3 | i | 1 | 6 | nt | nt
